Measurements from PubChem BioAssay (Tox21).
Records with an inconclusive call do not appear. Entries that show only a call come without a potency. Calls of active or inactive are those of the source. Unless noted, calls come from the whole dose curve; as a rule, active = well fitted activation curve with a large enough effect in the repeat runs; inconclusive = weak or mixed curves; inactive = no such curve, though single readings can be large or run the other way.

Test: qHTS assay for small molecule agonists of the p53 signaling pathway (AID 651631; calls by dose curve)
Settings: HCT-116 p53RE-bla reporter, beta-lactamase FRET ratio, 16 h; series mostly up to 73.3 µM
Summary of the method: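 Fluorescence intensity from cleaved LiveBLAzer B/G substrate (2 h, room temperature) served as the signal. Beforehand, HCT-116 reporter cells bearing p53 response elements were treated 16 h at 37 °C with DMSO-dissolved compounds.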
Note: nearly all actives have a fitted effect of over 15% in size.
Potency is the fitted concentration of half-maximal effect.

Structure (SMILES)	Potency
C/C=C/C=C/CCCCCCCO	inactive
Cc1cc(OI)c(C(C)C)cc1-c1cc(C(C)C)c(OI)cc1C	inactive
CCCCN(CCCC)CCCOC(=O)c1ccc(N)cc1	inactive
CCCCC1C(=O)N(c2ccccc2)N(c2ccc(O)cc2)C1=O (stereo not drawn)	12700 nM (active)
CC(C)(C)CC(C)(C)c1ccc(OCCO)cc1	inactive
CC(C)(C)C(=O)O	inactive
CCCCC/C(=C\c1ccccc1)CO	inactive
C[N+]1(C)CCC(=C(c2ccccc2)c2ccccc2)CC1	inactive
CO[C@H]1C=CO[C@@]2(C)Oc3c(C)c(O)c4c(O)c(c5c(c4c3C2=O)=NC2(CCN(CC(C)C)CC2)N=5)NC(=O)/C(C)=C\C=C/[C@H](C)[C@H](O)[C@@H](C)[C@@H](O)[C@@H](C)[C@H](OC(C)=O)[C@@H]1C	inactive
CCC(C)=O	inactive
C[N+](C)(C)CCOC(N)=O	inactive
CN1CCN(CCCN2c3ccccc3Sc3ccc(S(=O)(=O)N(C)C)cc32)CC1	inactive
CCCCCC=CCC=CCCCCCCCC(=O)OCC	inactive
Cc1cc(O)c(C(C)C)cc1Cl	inactive
CCC(Cc1ccccc1)(C(=O)c1ccc(N2CCOCC2)cc1)N(C)C (stereo not drawn)	inactive
CCOC(=O)[C@@H](C)Oc1ccc(Oc2nc3ccc(Cl)cc3o2)cc1	inactive
CC(=O)[C@H]1CC[C@H]2[C@@H]3C[C@H](C)C4=CC(=O)CC[C@]4(C)[C@H]3[C@@H](O)C[C@]12C	inactive
CNCCCC1c2ccccc2C=Cc2ccccc21	inactive
CCc1c2c(nc3ccc(OC(=O)N4CCC(N5CCCCC5)CC4)cc13)-c1cc3c(c(=O)n1C2)COC(=O)[C@]3(O)CC	2660 nM (active)

Structure (SMILES)	Potency
CC(=O)CC(c1ccc([N+](=O)[O-])cc1)c1c(O)c2ccccc2oc1=O (stereo not drawn)	inactive
CC(C)(CCl)c1ccccc1	inactive
CCC(C(=O)OCCN(CC)CC)c1ccccc1 (stereo not drawn)	inactive
CCOC(=O)c1ccccc1C	inactive
CC1CC(=O)NN=C1c1ccc(NCC(C)(C)NCC(O)COc2cc(Cl)ccc2C#N)cc1 (stereo not drawn)	inactive
CC[C@@H]([C@H](C)O)n1ncn(-c2ccc(N3CCN(c4ccc(OC[C@@H]5CO[C@@](Cn6cncn6)(c6ccc(F)cc6F)C5)cc4)CC3)cc2)c1=O	inactive
CCn1nc(C)c2c1C(=O)NCC(c1ccc(O)cc1)=N2	inactive
CCn1cc(C(=O)O)c(=O)c2cc(F)c(N3CCNCC3)nc21	inactive
CNC(=S)NC	inactive
CCCCOC(=O)CCS	inactive
Fc1c(F)c(F)c(Br)c(F)c1F	inactive
N#C/C(=C1\SCC(c2ccccc2Cl)S1)n1ccnc1 (stereo not drawn)	inactive
CCC(C)(C)C1CCC(O)CC1 (stereo not drawn)	inactive
O=S(=O)(c1ccccc1)c1ccc(Cl)cc1	inactive
CC(C)OCC1CO1 (stereo not drawn)	inactive
c1cnc2c(n1)CCCC2	inactive
COC(=O)Nc1nc2ccc(C(=O)c3cccs3)cc2[nH]1	133 nM (active)
CCCCCCCCCCCC[N+](C)(C)CC(=O)[O-]	inactive
O=C(Nc1ccc([N+](=O)[O-])cc1)Nc1ccc([N+](=O)[O-])cc1	inactive

Test: qHTS assay for small molecules that induce genotoxicity in human embryonic kidney cells expressing luciferase-tagged ATAD5 (AID 651632)
Settings: HEK293T ATAD5-luciferase induction, 16 h; series mostly up to 83.3 µM
Summary of the method: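 DMSO vehicle served as the control. HEK293T reporter cells, 16 hr at 37C, then 30 min Amplite at room temperature; ATAD5 induction is measured as luciferase activity.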

Structure (SMILES)	Potency
C/C=C/C=C/CCCCCCCO	inactive
Cc1cc(OI)c(C(C)C)cc1-c1cc(C(C)C)c(OI)cc1C	inactive
CCCCN(CCCC)CCCOC(=O)c1ccc(N)cc1	inactive
CCCCC1C(=O)N(c2ccccc2)N(c2ccc(O)cc2)C1=O (stereo not drawn)	inactive
CC(C)(C)CC(C)(C)c1ccc(OCCO)cc1	inactive
CC(C)(C)C(=O)O	inactive
CCCCC/C(=C\c1ccccc1)CO	inactive
C[N+]1(C)CCC(=C(c2ccccc2)c2ccccc2)CC1	inactive
CO[C@H]1C=CO[C@@]2(C)Oc3c(C)c(O)c4c(O)c(c5c(c4c3C2=O)=NC2(CCN(CC(C)C)CC2)N=5)NC(=O)/C(C)=C\C=C/[C@H](C)[C@H](O)[C@@H](C)[C@@H](O)[C@@H](C)[C@H](OC(C)=O)[C@@H]1C	inactive
CCC(C)=O	inactive
CN1CCN(CCCN2c3ccccc3Sc3ccc(S(=O)(=O)N(C)C)cc32)CC1	inactive
CCCCCC=CCC=CCCCCCCCC(=O)OCC	inactive
Cc1cc(O)c(C(C)C)cc1Cl	inactive
CCC(Cc1ccccc1)(C(=O)c1ccc(N2CCOCC2)cc1)N(C)C (stereo not drawn)	inactive
CC(=O)[C@H]1CC[C@H]2[C@@H]3C[C@H](C)C4=CC(=O)CC[C@]4(C)[C@H]3[C@@H](O)C[C@]12C	inactive
CNCCCC1c2ccccc2C=Cc2ccccc21	inactive
CCc1c2c(nc3ccc(OC(=O)N4CCC(N5CCCCC5)CC4)cc13)-c1cc3c(c(=O)n1C2)COC(=O)[C@]3(O)CC	inactive
CC(C)(CCl)c1ccccc1	inactive

Structure (SMILES)	Potency
CCC(C(=O)OCCN(CC)CC)c1ccccc1 (stereo not drawn)	inactive
CCOC(=O)c1ccccc1C	inactive
CC1CC(=O)NN=C1c1ccc(NCC(C)(C)NCC(O)COc2cc(Cl)ccc2C#N)cc1 (stereo not drawn)	inactive
CC[C@@H]([C@H](C)O)n1ncn(-c2ccc(N3CCN(c4ccc(OC[C@@H]5CO[C@@](Cn6cncn6)(c6ccc(F)cc6F)C5)cc4)CC3)cc2)c1=O	inactive
CCn1nc(C)c2c1C(=O)NCC(c1ccc(O)cc1)=N2	inactive
CCn1cc(C(=O)O)c(=O)c2cc(F)c(N3CCNCC3)nc21	inactive
CNC(=S)NC	inactive
CCCCOC(=O)CCS	inactive
Fc1c(F)c(F)c(Br)c(F)c1F	inactive
N#C/C(=C1\SCC(c2ccccc2Cl)S1)n1ccnc1 (stereo not drawn)	inactive
CCC(C)(C)C1CCC(O)CC1 (stereo not drawn)	inactive
O=S(=O)(c1ccccc1)c1ccc(Cl)cc1	inactive
CC(C)OCC1CO1 (stereo not drawn)	inactive
c1cnc2c(n1)CCCC2	inactive
COC(=O)Nc1nc2ccc(C(=O)c3cccs3)cc2[nH]1	2370 nM (active)
CCCCCCCCCCCC[N+](C)(C)CC(=O)[O-]	inactive
O=C(Nc1ccc([N+](=O)[O-])cc1)Nc1ccc([N+](=O)[O-])cc1	inactive
